Data published in PubChem BioAssay (NCATS).
Inconclusive results are not listed. Calls of active or inactive are those of the source. Unless noted, calls follow the shape of the dose curve; as a rule, active = well fitted curve in the direction sought with a large enough effect; inconclusive = small, poorly fitted or top-dose-only effect, or another doubt; inactive = no such curve, though single readings can be large; an effect the other way counts as inactive or inconclusive.

Legend:
[1] = Cytometric Cell-Based qHTS for Inhibitors of the mTORC1 Signaling Pathway in MEF (Tsc2-/-, p53-/-) Cells (AID 2660);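 also: Tsc2 and p53 null MEFs carrying empty vector with compound for 24 h; percent of cells above a phospho-rpS6 to PI ratio cutoff in each well; series mostly up to about 38 µM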
Outline: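 Readout: Alexa-488 phospho-rpS6 (Ser235/236) intensity divided by PI intensity, thresholded against 7.5 nM rapamycin wells and reported as % positive cells. PI cell count served as the viability measure. Compound exposure was 24 hrs at 37 degree Celsius.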

[2] = High Content Imaging Cell-Based qHTS for Inhibitors of the mTORC1 Signaling Pathway in MEF (Tsc2-/-, p53-/-) Cells (AID 2666);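 also: percent of cells scored positive for phospho-rpS6 Ser235/236 immunostaining by imaging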; also: potency is read from the fitted curve at half-maximal effect
Outline: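 Cells were plated, dosed with compound after 24 hrs, and incubated another 24 hrs at 37 degree Celsius. Fixed cells were immunostained for phospho-rpS6 Ser235/236 and counterstained, and the normalized signal was scored as % active cells against rapamycin and DMSO controls.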

[3] = High Content Imaging Cell-Based qHTS for Inhibitors of the mTORC1 Signaling Pathway in MEF Cells (AID 2667);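 also: Tsc2-/- p53-/- MEFs stably re-expressing wild-type Tsc2 exposed 24 h; series mostly up to about 38 µM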
Outline: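 Immunofluorescence for rpS6 phosphorylation in MEFs of Tsc2-/-, p53-/- background rescued with WT Tsc2. Compound exposure lasted 24 hrs. Inhibition was scored against rapamycin-treated control wells.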

[4] = Cytometry Cell-Based qHTS for Inhibitors of the mTORC1 Signaling Pathway in MEF cells (AID 2668); also: potency is read from the fitted curve at half-maximal effect
Outline: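 In MEFs grown in DMEM + 10% FBS, a 24 hrs compound exposure preceded imaging of phospho-rpS6 Ser235/236 by laser-scanning cytometry.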

[5] = target: Ubiquitin carboxyl-terminal hydrolase 2 (Homo sapiens) (UniProt O75604); assay: qHTS Validation Assay for Inhibitors of Ubiquitin-specific Protease USP2a Using CHOP2 as the Reporter (AID 463106)
Chain of Ubiquitin carboxyl-terminal hydrolase 2 (Homo sapiens) (O75604 whole entry, looked up): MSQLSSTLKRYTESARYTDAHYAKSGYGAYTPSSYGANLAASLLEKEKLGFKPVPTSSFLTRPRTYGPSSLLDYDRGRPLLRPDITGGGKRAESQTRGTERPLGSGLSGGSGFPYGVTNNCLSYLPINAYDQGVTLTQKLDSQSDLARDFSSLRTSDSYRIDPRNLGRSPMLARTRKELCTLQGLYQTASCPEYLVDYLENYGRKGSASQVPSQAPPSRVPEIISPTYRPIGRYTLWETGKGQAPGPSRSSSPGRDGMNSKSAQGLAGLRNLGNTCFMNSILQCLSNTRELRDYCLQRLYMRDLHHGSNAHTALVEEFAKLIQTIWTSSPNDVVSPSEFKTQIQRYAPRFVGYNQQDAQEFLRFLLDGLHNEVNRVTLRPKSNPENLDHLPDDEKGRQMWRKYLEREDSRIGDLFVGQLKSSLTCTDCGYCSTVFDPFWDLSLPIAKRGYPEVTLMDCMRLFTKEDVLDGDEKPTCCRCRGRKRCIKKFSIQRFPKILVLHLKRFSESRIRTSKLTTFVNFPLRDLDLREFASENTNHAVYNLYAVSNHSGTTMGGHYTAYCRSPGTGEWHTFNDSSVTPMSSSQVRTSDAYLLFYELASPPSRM
Outline: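 10nM USP2 core + cpd, 30min RT; add 25nM Ub-CHOP2/25nM substrate; 60min RT; FI 485/531nm. Buffer Tris pH 8.0, CaCl2, BME, CHAPS. Norm. to NEM = 100% inhibition; time-zero read flags fluorescent artifacts.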

[6] = target: DNA polymerase III PolC-type (Bacillus subtilis (strain 168)) (UniProt P13267); assay: qHTS Validation Assay for the Inhibitors of DNA Replication in Gram-Positive Bacteria (AID 485295);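 also: reconstituted holoenzyme with PolC plus beta clamp SSB and primase; PicoGreen fluorescence of double-stranded DNA made on primed circular M13 template; series mostly up to about 57 µM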
Chain of DNA polymerase III PolC-type (Bacillus subtilis (strain 168)) (P13267 whole entry, looked up): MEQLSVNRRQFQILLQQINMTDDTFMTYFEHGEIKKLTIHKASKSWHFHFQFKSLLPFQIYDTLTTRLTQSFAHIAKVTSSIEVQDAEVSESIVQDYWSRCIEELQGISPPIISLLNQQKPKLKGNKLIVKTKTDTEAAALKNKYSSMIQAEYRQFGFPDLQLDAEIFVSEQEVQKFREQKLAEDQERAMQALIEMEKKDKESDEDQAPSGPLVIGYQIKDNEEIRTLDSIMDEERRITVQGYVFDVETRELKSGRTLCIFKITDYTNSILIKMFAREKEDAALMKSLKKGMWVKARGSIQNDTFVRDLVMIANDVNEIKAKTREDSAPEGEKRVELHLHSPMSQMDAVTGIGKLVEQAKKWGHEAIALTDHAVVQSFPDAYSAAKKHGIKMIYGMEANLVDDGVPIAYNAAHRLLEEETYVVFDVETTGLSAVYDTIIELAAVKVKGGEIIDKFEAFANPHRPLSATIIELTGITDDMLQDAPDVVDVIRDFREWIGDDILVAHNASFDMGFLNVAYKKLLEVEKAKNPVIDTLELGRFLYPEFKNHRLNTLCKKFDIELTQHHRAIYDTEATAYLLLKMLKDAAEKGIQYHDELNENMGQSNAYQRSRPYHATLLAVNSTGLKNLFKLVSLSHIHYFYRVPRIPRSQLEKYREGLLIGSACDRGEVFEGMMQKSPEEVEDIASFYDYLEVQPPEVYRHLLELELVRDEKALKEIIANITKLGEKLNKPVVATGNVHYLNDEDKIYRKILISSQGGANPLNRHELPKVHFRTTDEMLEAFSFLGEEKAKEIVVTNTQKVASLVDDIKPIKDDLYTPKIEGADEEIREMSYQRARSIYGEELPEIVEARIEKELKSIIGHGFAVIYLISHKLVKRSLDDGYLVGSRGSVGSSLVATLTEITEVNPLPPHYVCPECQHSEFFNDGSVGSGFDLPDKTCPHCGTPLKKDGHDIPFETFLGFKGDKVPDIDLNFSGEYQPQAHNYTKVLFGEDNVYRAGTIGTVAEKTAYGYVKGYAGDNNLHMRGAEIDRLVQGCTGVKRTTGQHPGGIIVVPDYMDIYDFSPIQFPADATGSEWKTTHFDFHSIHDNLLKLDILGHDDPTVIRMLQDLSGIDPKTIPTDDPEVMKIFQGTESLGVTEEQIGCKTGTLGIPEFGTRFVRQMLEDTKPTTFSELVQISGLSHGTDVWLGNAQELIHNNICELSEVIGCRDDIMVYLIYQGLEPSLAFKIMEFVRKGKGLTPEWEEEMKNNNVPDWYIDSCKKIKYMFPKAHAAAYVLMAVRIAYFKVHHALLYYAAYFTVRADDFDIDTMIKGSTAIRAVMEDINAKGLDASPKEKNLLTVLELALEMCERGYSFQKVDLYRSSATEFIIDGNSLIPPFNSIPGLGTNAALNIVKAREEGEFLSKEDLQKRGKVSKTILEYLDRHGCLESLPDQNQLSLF
Outline: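 Inhibition of DNA synthesis by the reconstituted PolC holoenzyme, monitored through PicoGreen staining of dsDNA formed from ssM13Gori, dNTPs and NTPs, with compound preincubation and room-temperature reaction.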

[7] = target: Tumor susceptibility gene 101 protein (Homo sapiens) (UniProt Q99816); assay: qHTS Validation Assay for Iinhibitors of HIV-1 Budding by Blocking the Interaction of PTAP/TSG101 (AID 485342; calls by dose curve)
Chain of Tumor susceptibility gene 101 protein (Homo sapiens) (Q99816 whole entry, looked up, the tested form may be a part): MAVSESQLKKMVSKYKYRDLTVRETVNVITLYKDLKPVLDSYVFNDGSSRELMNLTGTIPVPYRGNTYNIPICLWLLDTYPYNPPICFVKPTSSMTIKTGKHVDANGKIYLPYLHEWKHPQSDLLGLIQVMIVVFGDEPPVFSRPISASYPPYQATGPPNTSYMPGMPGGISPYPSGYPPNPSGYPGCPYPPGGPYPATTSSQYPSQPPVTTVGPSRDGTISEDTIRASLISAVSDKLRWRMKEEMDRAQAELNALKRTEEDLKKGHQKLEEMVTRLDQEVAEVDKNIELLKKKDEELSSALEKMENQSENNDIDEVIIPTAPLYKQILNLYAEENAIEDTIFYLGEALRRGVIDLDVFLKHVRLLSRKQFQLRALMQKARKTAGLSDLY
Outline: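 Compound wells held the Tsg101 binding domain (10 uM) and a FITC-conjugated PTAP peptide (50 nM) in buffer at pH 7.5 containing 0.15 M NaCl and 0.01% Tween 20; polarization was recorded after 20 min, r.t.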

[8] = target: Beta-2 adrenergic receptor (Homo sapiens) (UniProt P07550); assay: qHTS validation assay of beta-arrestin-biased ligands of beta2-adrenergic receptor (AID 485366)
Chain of Beta-2 adrenergic receptor (Homo sapiens) (P07550 whole entry, looked up): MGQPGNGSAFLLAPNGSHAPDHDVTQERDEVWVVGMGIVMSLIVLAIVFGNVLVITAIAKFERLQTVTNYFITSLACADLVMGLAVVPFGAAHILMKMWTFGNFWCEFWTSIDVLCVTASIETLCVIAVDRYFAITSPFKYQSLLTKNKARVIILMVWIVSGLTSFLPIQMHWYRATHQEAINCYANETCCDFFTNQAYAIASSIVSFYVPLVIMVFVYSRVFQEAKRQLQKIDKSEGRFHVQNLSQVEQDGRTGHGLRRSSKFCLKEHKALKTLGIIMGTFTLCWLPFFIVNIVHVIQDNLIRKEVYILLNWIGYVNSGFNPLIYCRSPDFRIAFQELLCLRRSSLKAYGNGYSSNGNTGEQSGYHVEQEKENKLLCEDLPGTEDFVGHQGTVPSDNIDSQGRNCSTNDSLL
Outline: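 Tango cells (recombinant beta2-AR with recombinant beta-arrestin; recruitment releases tTA driving luciferase) were treated with compounds titrated up to 46 microM for 18 hr at 37 degrees C. Luminescence gave %Activity, and concentration-response curves were curve-classified.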

[9] = qHTS Assay for Identification of Small Molecule Inducers of Hypoxia Response (AID 2120; active = well fitted curve in the direction sought with a large enough effect in the signal ratio, with a control signal flat, not every such curve was filed as active; the % refers to the signal ratio)
Outline: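 HRE-bla ME-180 cells in Opti-MEM with 0.5% dialyzed FBS, pre-plated 4-5 h, then compound titration for 17 h at 37 degrees Celsius. CCF4 loaded 2.5 h at room temperature; 460/530 nm ratio gave %Activity and AC50 for induction.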

[10] = qHTS for differential inhibitors of proliferation of Plasmodium falciparum line W2 (AID 1883); conditions: Potency: Plasmodium falciparum W2 proliferation inhibition;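 also: parasites grown with compound for 72 h before lysis and staining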; also: potency is read from the fitted curve at half-maximal effect
[11] = qHTS for differential inhibitors of proliferation of Plasmodium falciparum line HB3 (AID 1886); conditions: Potency: Plasmodium falciparum HB3 proliferation inhibition;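 also: parasites grown with compound for 72 h before SYBR Green readout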; also: potency is read from the fitted curve at half-maximal effect
[12] = target: ATP-dependent DNA helicase Q1 (Homo sapiens) (UniProt P46063); assay: qHTS Validation Assay for Inhibitors of RecQ-Like Dna Helicase 1 (RECQ1) (AID 2353)
Chain of ATP-dependent DNA helicase Q1 (Homo sapiens) (P46063 whole entry, looked up): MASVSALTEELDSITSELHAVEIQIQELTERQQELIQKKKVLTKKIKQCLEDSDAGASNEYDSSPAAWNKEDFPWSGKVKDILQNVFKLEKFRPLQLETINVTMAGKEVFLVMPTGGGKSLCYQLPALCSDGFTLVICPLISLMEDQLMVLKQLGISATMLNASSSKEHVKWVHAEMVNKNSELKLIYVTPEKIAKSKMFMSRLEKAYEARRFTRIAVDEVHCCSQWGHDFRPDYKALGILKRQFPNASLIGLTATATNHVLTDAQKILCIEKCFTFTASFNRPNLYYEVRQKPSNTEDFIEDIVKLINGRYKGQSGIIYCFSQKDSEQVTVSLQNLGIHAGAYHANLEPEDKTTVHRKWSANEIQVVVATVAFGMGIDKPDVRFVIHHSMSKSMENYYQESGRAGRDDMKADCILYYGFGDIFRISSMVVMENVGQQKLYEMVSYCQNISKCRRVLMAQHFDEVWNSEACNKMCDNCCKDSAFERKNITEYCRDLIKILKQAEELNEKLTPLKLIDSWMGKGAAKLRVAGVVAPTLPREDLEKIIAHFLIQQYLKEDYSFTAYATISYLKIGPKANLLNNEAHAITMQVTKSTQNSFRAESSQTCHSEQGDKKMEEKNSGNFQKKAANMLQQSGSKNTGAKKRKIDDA
Outline: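 50 nM RECQ1T1 preincubated 15 min with compound in Tris pH 8.0 buffer with MgCl2, DTT, Tween-20 and 2.5 ug/ml poly(dI-dC); started with 200 nM TAMRA/BHQ-2 forked duplex and 2 mM ATP. Unwinding read as fluorescence (525/598 nm), two reads 2 h apart.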

[13] = target: RecQ-like DNA helicase BLM (Homo sapiens) (UniProt P54132); assay: qHTS Validation Assay for Inhibitors of Bloom's syndrome helicase (BLM) (AID 2364)
Outline: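 Forked 20-bp duplex substrate (200 nM, TAMRA/BHQ-2) plus 2 mM ATP added after 15 min compound preincubation with 50 nM enzyme, pH 8.0, poly(dI-dC) 2.5 ug/ml. Strand separation followed by fluorescence (525/598 nm) over 2 h, normalized to enzyme-free and DMSO controls.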

[14] = Validation screen for small molecules that induce DNA re-replication in MCF 10A normal breast cells (AID 463097); also: nearly all actives have a fitted effect of over 60% in size; also: potency is read from the fitted curve at half-maximal effect
Outline: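 Following 48 hr compound incubation (37 C, 5% CO2), MCF 10A cells receive Hoechst for 40 min at 37 C. Nuclei are then scanned (excitation 405 nm, emission 500-530 nm) for total fluorescence intensity.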

[15] = qHTS Validation Assay to Find Inhibitors of Chronic Active B-Cell Receptor Signaling (AID 485345; active = well fitted curve in the direction sought with a large enough effect in the main read-out, with a control signal flat, not every such curve was filed as active)
Outline: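 Read-out: ratio of filter-corrected green (IkappaBalpha fusion) to red (native) luciferase signal in doxycycline-induced TMD8 cells after 4 h at 37C. Titration spanned 46 uM–3 nM; Data were normalised to basal cells and 10 uM MG-132 wells.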

[16] = target: ATP-dependent 6-phosphofructokinase (Trypanosoma brucei brucei) (UniProt O15648); assay: qHTS Validation Assay to Find Inhibitors of T. brucei phosphofructokinase (AID 485368); also: potency is read from the fitted curve at half-maximal effect
Chain of ATP-dependent 6-phosphofructokinase (Trypanosoma brucei brucei) (O15648 whole entry, looked up): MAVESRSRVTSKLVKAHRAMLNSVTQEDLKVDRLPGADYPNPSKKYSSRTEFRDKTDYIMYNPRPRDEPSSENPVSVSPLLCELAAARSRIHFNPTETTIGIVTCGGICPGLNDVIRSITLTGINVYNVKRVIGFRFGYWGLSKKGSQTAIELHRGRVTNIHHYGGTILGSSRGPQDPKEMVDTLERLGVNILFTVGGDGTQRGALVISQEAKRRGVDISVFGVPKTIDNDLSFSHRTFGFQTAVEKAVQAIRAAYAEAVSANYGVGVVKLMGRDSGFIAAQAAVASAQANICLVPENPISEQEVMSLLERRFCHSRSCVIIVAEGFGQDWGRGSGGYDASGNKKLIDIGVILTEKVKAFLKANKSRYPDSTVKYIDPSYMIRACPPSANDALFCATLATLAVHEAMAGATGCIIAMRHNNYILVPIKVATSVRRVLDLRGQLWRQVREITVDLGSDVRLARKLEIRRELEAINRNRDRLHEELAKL
Outline: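 Compounds (up to 57 uM, titration series) were pinned into substrate buffer, then 1.25 nM PFK added; after 45 min at room temperature, ADP product was quantified by ADP-Glo luminescence and concentration-response curves fitted.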

[17] = Quantitative high throughput screen for delayed death inhibitors of the malarial parasite plastid, 96 hour incubation (AID 488745); also: nearly all actives have a fitted effect of over 70% in size; also: potency is read from the fitted curve at half-maximal effect
Outline: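 Luciferase-expressing P. falciparum in erythrocytes (2% hematocrit, 0.1% parasitemia) incubated with compound for 96 h at 37 C, 5% CO2, in RPMI 1640 with 0.5% Albumax. Growth inhibition read as decreased luminescence.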

[18] = qHTS Assay for Modulators of Human Peripheral Myelin Protein 22 (PMP22) Expression/Activity (AID 1967; active = well fitted curve in the direction sought with a large enough effect in the signal ratio; the % refers to the signal ratio)
Outline: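 Engineered MSC80 cells, Pmp22-promoter green and EF-alpha red luciferase reporters; 24h compound treatment at 37 °C. Concentration-response fits on green, red and ratio signals, each overlap-corrected, with %Activity normalized to untreated wells.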

[19] = Quantitative high throughput screen for delayed death inhibitors of the malarial parasite plastid, 48 hour incubation (AID 488752); also: nearly all actives have a fitted effect of over 65% in size; also: potency is read from the fitted curve at half-maximal effect
Outline: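 Erythrocytes infected with firefly luciferase-expressing P. falciparum (2% hematocrit, 0.1% parasitemia) cultured with compound for 48 h at 37 C, 5% CO2, in RPMI 1640/0.5% Albumax. Growth inhibition read as loss of luminescence.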

[20] = target: Ferritin light chain (Equus caballus) (UniProt P02791); assay: qHTS Validation Assay for Identification of Novel General Anesthetics (AID 2323); also: series mostly up to about 77 µM
Chain of Ferritin light chain (Equus caballus) (P02791 2-175 limits assumed): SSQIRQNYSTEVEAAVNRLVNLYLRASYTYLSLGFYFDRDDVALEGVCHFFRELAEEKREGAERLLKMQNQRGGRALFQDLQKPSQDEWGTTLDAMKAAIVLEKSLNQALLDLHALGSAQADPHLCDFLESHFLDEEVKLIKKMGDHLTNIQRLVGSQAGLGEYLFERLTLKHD
Outline: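 Normalized fluorescence response, scaled between free 1-AMA and 1-AMA/apoferritin complex, fitted to a four-parameter Hill equation for concentration-effect values. Binding mix: 10 uM horse-spleen apoferritin, 50% saturated 1-AMA in PBS; read 380/535 nm after 10 min.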

Measured: Potency

CC1CC2C3CCC4=CC(=O)C=C[C@]4(C)[C@@]3(F)[C@@H](O)C[C@]2(C)[C@@]1(O)C(=O)CO (some centres not stated)
inactive: [1] | [2] | [3] | [4] | [5] | [6] | [7] | [8]

N=C(N)c1ccc(OCCCCCOc2ccc(C(=N)N)cc2)cc1
inactive: [9]

CCN(CC)CC#CCOC(=O)C(O)(c1ccccc1)C1CCCCC1 (configuration not stated)
active: [10] 2.24 µM | [11] 8.91 µM
not listed: [9] | [18] | [19] | [20]
inactive: all other assays above

COc1cc2nc(N3CCCN(C)CC3)nc(NC3CCN(Cc4ccccc4)CC3)c2cc1OC
active: [2] 2.61 µM | [4] 6.56 µM
inactive: [5] | [6] | [7] | [8]

O=C(O)c1cc(=O)[nH]c(=O)[nH]1
inactive: [9]

Nc1nc(N)c2nc(CNc3ccc(C(=O)NC(CCC(=O)O)C(=O)O)cc3)cnc2n1 (configuration not stated)
not listed: [9] | [13] | [16] | [20]
inactive: all other assays above

CCN1CCCC1CNC(=O)c1cc(S(N)(=O)=O)ccc1OC (configuration not stated)
not listed: [9] | [13] | [16]
inactive: all other assays above

CC1=C(C(=O)O)N2C(=O)[C@@H](NC(=O)C(N)c3ccccc3)[C@H]2SC1 (some centres not stated)
not listed: [1] | [9] | [13] | [16]
inactive: all other assays above

CC(C)(C)NC(=O)[C@H]1CC[C@H]2[C@@H]3CC[C@H]4NC(=O)C=C[C@]4(C)[C@H]3CC[C@]12C
active: [10] 10 µM
inactive: [20] | [12] | [14] | [17] | [19]

OCc1ccc(-c2nn(Cc3ccccc3)c3ccccc23)o1
active: [10] 8.91 µM | [14] 12.6 µM
not listed: [9] | [11] | [13] | [15] | [16] | [18]
inactive: all other assays above

Cc1ccnc2c1NC(=O)c1cccnc1N2C1CC1
inactive: [9]

CC(=O)[C@H]1CC[C@H]2[C@@H]3CCC4=CC(=O)CC[C@]4(C)[C@H]3CC[C@]12C
not listed: [9] | [10] | [11] | [15] | [17] | [18] | [20]
inactive: all other assays above

CC(=O)Oc1ccccc1C(=O)Nc1ncc([N+](=O)[O-])s1
inactive: [9]

N[C@@H](Cc1ccc(O)c(O)c1)C(=O)O
active: [16] 23.9 µM
inactive: [1] | [2] | [3] | [4] | [6] | [7] | [15] | [8]

CCN(CC)CCn1c(=O)c(Cc2ccc(OC)cc2)nc2ccccc21
inactive: [1] | [2] | [3] | [4] | [5] | [6] | [7] | [8] | [16]

NC(=O)c1ccc2[nH]ccc2c1
inactive: [1] | [2] | [3] | [4] | [5] | [6] | [7] | [15] | [8]

COc1cc2ncnc(Nc3cccc(Cl)c3)c2cc1OC
active: [10] 7.94 µM | [11] 10 µM | [17] 3.29 µM | [19] 2.62 µM
not listed: [9] | [13] | [14] | [15] | [16] | [18]
inactive: all other assays above

CC(C)NCC(O)c1ccc(NS(C)(=O)=O)cc1 (configuration not stated)
not listed: [8] | [9] | [10] | [13] | [16] | [17]
inactive: all other assays above

COc1ccc2cc3[n+](cc2c1OC)CCc1cc2c(cc1-3)OCO2
inactive: [9]

Cc1noc(NS(=O)(=O)c2ccc(N)cc2)c1C
inactive: [9]

Cc1ccc(S(=O)(=O)N[C@@H](Cc2ccccc2)C(=O)CCl)cc1
active: [10] 11.2 µM
inactive: [11] | [20] | [12] | [5] | [6] | [7] | [8] | [17] | [19]

O=C(O)C1CCCN(CCC=C(c2ccccc2)c2ccccc2)C1 (configuration not stated)
not listed: [9] | [16]
inactive: all other assays above

CCCCS(=N)(=O)CCC(N)C(=O)O (configuration not stated)
active: [19] 2.08 µM
not listed: [9] | [10]
inactive: all other assays above

NC(N)=NC(N)=NCCc1ccccc1
inactive: [9]

NC(=O)c1cccc(N)c1
not listed: [9] | [16] | [18]
inactive: all other assays above
